Common to all, as to test: DAPPL (digital affinity profiling via proximity ligation, sequencing); 10 mM Tris-HCl pH 7.5, 50 mM NaCl, 1 mM DTT, 4% glycerol, room temperature, 30 min; GST-TFs on glutathione beads, 16-mer random dsDNA library, 0.1% formaldehyde crosslink after washing; high values mean tight binding
For one assay, the target named is T1, FLI1 (Homo sapiens, UniProt Q01543 1-452).
T1 sequence: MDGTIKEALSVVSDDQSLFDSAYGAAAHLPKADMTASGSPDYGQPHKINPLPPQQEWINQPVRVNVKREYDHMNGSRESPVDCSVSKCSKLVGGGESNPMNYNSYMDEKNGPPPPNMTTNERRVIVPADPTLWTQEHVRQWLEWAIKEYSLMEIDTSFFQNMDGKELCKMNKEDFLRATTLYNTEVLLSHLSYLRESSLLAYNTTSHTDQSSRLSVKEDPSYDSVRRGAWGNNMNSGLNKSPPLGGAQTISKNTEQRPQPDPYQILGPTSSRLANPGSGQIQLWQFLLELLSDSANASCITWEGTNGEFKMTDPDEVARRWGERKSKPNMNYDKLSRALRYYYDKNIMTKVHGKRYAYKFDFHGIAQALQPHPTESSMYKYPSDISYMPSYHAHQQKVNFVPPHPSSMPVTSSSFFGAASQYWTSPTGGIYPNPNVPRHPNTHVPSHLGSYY
The settings on record: protein: recombinant; tags: N-terminal GST; dsDNA, one strand shown. The gist of the method:
(§1)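 Beads coated with glutathione captured GST-fused human transcription factors that had been expressed in yeast, and the factors were then given DNA barcodes and pooled with a tag-only sample. The pools were incubated with 200 nmole of a random double-stranded 16-mer DNA library in Tris/NaCl/DTT/glycerol buffer for 30 min at room temperature, washed, crosslinked with 0.1% formaldehyde and proximity-ligated with BsaI/T4 ligase at 37 °C for 1 h. PCR amplification and Illumina NextSeq500 sequencing came last. Binding signal is each hexamer's read frequency for a factor divided by its frequency for the tag-only sample.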

Another assay addresses T2, GABPA (Homo sapiens, UniProt Q06546 1-454).
T2 sequence: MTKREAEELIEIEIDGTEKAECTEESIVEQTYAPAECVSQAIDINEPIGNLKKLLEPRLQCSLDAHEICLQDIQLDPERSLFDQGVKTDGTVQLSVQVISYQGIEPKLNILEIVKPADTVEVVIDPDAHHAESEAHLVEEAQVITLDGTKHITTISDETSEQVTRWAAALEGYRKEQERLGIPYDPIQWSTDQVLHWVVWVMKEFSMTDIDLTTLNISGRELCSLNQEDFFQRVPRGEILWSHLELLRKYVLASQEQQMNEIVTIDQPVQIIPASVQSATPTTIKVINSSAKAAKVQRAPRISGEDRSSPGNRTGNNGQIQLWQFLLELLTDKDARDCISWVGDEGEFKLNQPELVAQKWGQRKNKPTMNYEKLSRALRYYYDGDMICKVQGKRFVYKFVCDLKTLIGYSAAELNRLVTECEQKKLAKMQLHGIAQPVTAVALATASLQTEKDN
To be noted: protein: recombinant; tags: N-terminal GST; dsDNA, one strand shown. In short, it runs like this:
as §1

The target in the next assay is T3, ERG (Homo sapiens, UniProt P11308 1-479).
T3 sequence: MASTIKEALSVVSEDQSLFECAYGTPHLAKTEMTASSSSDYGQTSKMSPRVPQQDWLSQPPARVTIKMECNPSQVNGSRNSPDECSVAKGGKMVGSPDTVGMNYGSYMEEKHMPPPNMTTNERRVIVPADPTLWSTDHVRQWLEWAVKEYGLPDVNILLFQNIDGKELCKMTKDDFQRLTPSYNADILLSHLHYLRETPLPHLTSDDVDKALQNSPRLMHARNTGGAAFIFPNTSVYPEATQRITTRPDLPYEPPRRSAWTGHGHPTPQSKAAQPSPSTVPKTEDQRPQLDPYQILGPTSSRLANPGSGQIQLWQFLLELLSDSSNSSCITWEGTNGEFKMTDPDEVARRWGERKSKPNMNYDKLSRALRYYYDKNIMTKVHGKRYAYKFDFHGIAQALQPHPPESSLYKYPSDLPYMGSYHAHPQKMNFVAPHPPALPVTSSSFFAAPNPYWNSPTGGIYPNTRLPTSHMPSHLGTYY
The settings on record: protein: recombinant; tags: N-terminal GST; dsDNA, one strand shown. The gist of the method:
as §1

For a further assay, the target named is ELF1 (Homo sapiens, UniProt P32519 1-619). To be noted: protein: recombinant; tags: N-terminal GST; dsDNA, one strand shown. The gist of the method: as §1
Chain of ELF1 (P32519 whole entry): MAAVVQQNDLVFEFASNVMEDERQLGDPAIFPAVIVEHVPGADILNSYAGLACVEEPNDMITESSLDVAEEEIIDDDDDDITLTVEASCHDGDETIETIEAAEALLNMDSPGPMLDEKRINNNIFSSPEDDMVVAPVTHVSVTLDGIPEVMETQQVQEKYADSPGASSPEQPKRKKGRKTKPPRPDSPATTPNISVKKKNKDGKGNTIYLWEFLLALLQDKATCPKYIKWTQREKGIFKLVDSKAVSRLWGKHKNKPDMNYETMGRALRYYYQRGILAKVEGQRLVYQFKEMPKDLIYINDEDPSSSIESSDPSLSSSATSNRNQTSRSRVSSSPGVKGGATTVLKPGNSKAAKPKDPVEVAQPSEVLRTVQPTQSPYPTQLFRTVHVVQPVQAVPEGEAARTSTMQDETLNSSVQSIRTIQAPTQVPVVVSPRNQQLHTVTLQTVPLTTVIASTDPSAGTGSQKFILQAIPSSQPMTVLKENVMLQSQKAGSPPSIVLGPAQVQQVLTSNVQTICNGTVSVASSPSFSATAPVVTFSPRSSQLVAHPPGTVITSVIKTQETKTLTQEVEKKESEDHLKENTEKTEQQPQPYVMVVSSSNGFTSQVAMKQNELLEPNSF
The target of another assay is T4, EHF (Homo sapiens, UniProt Q9NZC4 1-300).
T4 sequence: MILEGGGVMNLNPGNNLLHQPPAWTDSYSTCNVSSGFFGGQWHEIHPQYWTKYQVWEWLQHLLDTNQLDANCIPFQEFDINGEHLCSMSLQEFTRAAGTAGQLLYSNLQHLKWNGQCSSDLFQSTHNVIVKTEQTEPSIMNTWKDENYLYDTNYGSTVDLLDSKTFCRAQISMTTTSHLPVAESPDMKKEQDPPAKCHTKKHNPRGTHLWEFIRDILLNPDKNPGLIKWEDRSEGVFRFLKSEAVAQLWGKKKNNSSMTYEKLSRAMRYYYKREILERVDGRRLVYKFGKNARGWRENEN
To be noted: protein: recombinant; tags: N-terminal GST; dsDNA, one strand shown. In short, it runs like this:
as §1

Another assay addresses SPI1 (Homo sapiens, UniProt P17947 1-270). The settings on record: protein: recombinant; tags: N-terminal GST; dsDNA, one strand shown. In short, it runs like this:
as §1

The next assay concerns the target SPIB (Homo sapiens, UniProt Q01892 1-262). To be noted: protein: recombinant; tags: N-terminal GST; dsDNA, one strand shown. The gist of the method: as §1
A further assay addresses T5, FEV (Homo sapiens, UniProt Q99581 1-238).
T5 sequence: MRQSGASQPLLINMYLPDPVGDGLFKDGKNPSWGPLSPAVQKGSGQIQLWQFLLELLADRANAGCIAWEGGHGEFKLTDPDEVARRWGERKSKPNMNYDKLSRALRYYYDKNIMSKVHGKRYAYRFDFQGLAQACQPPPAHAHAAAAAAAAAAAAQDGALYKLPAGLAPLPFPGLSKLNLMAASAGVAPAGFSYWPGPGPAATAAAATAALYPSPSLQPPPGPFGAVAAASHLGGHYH
The settings on record: protein: recombinant; tags: N-terminal GST; dsDNA, one strand shown. The gist of the method: as §1

Another assay deals with ETV5 (Homo sapiens, UniProt P41161 1-510). The settings on record: protein: recombinant; tags: N-terminal GST; dsDNA, one strand shown. The gist of the method:
as §1

The next assay deals with HSF1 (Homo sapiens, UniProt Q00613 1-529). The settings on record: protein: recombinant; tags: N-terminal GST; chain copies: 3; dsDNA, one strand shown. In short, it runs like this:
as §1

The target in another assay is T6, SPIC (Homo sapiens, UniProt Q8N5J4 1-248).
T6 sequence: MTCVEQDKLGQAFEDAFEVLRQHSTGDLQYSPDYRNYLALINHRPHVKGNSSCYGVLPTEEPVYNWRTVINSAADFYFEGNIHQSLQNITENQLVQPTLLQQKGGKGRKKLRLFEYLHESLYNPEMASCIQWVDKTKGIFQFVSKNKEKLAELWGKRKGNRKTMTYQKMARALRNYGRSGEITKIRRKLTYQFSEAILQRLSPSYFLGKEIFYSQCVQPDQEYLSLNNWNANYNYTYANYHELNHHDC
The settings on record: protein: recombinant; tags: N-terminal GST; dsDNA, one strand shown. In short, it runs like this: as §1

In a further assay the target is ELF4 (Homo sapiens, UniProt Q99607 1-663). To be noted: protein: recombinant; tags: N-terminal GST; dsDNA, one strand shown. The gist of the method: as §1
Chain of ELF4 (Q99607 whole entry): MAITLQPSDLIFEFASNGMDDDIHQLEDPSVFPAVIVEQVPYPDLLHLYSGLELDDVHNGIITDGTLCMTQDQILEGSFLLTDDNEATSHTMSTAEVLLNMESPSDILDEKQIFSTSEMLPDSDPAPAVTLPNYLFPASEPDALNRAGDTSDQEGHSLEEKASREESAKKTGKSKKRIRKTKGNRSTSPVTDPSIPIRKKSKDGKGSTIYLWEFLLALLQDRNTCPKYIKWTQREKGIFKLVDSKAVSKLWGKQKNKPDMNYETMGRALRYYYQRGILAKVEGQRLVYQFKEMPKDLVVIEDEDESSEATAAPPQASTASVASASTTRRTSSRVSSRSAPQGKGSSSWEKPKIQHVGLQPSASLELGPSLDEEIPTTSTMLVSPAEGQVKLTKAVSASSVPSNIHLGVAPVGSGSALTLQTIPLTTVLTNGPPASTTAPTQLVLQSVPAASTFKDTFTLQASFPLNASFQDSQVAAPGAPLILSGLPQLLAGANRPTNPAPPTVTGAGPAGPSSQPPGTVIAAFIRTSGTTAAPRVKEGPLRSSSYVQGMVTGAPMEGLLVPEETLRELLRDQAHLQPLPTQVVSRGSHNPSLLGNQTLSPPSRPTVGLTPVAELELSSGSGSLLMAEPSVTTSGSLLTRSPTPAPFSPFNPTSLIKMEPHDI
Another assay concerns the target T7, ELK4 (Homo sapiens, UniProt P28324-2 1-405).
T7 sequence: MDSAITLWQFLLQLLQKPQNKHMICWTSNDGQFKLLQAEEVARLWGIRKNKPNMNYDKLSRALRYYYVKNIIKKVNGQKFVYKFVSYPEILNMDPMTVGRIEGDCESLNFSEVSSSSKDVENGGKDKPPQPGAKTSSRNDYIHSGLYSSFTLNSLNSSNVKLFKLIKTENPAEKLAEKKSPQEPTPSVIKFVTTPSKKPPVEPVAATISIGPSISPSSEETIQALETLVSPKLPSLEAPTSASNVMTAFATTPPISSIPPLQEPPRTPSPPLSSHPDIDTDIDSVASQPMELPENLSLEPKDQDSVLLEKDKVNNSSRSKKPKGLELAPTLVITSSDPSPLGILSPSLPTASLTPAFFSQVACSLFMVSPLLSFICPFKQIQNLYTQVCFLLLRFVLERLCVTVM
The settings on record: protein: recombinant; tags: N-terminal GST; dsDNA, one strand shown. The gist of the method:
as §1

The target of a further assay is T8, ETV2 (Homo sapiens, UniProt O00321 1-342).
T8 sequence: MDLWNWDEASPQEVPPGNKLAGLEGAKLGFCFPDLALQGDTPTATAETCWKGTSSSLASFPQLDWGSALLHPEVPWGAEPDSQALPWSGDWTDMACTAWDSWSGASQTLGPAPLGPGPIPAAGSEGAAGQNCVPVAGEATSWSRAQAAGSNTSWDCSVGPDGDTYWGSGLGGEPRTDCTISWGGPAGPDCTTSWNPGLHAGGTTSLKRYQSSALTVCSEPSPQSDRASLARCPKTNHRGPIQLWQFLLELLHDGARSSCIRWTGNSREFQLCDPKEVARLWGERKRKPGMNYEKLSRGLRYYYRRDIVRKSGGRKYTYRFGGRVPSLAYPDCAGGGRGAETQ
To be noted: protein: recombinant; tags: N-terminal GST; dsDNA, one strand shown. The gist of the method:
as §1

The target of the next assay is T9, ELF3 (Homo sapiens, UniProt P78545 1-371).
T9 sequence: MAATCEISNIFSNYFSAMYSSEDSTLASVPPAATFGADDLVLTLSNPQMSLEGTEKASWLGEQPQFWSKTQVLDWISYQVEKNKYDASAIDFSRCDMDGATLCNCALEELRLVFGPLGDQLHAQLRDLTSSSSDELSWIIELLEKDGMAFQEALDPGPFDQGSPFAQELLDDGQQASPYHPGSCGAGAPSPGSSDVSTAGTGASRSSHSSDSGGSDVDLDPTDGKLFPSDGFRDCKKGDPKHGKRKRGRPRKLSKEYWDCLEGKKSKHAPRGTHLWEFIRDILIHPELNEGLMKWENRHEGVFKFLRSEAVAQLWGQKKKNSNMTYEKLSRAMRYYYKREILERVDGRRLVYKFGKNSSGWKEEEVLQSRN
The settings on record: protein: recombinant; tags: N-terminal GST; dsDNA, one strand shown. In short, it runs like this: as §1

A further assay addresses CRX (Homo sapiens, UniProt O43186 1-299). To be noted: protein: recombinant; tags: N-terminal GST; dsDNA, one strand shown. The gist of the method:
as §1

Another assay has as its target ETV1 (Homo sapiens, UniProt P50549 1-477). To be noted: protein: recombinant; tags: N-terminal GST; dsDNA, one strand shown. In short, it runs like this:
as §1

Chain of CRX (O43186 whole entry): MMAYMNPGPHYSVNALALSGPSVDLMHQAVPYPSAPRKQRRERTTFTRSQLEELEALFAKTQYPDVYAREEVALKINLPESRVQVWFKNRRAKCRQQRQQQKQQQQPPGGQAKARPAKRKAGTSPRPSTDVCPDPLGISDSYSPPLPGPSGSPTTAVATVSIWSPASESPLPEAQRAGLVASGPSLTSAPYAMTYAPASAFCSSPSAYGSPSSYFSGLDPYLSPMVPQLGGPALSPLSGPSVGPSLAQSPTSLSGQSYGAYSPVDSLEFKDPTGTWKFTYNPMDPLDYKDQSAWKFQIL
Chain of ETV5 (P41161 whole entry): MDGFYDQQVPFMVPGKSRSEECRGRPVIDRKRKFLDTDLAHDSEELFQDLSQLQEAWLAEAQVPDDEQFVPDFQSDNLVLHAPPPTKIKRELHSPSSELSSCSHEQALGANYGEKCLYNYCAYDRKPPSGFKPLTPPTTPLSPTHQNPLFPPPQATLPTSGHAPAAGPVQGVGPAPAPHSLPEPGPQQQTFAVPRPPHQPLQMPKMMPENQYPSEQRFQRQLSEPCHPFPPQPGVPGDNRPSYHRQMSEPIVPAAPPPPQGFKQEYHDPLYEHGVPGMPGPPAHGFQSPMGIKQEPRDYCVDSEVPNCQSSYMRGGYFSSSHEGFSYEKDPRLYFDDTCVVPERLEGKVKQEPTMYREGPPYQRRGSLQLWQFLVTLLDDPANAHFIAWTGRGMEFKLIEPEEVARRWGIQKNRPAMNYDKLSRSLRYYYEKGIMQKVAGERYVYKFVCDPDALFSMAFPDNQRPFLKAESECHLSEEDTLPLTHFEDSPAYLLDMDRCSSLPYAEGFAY
Chain of SPIB (Q01892 whole entry): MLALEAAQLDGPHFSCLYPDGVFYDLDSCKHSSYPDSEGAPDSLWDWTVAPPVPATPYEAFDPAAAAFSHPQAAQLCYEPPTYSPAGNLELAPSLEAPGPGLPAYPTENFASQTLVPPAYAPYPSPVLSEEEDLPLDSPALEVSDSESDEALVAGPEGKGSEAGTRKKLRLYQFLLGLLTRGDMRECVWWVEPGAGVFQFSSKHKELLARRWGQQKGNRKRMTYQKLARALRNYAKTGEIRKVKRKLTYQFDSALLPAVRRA
Chain of ETV1 (P50549 whole entry): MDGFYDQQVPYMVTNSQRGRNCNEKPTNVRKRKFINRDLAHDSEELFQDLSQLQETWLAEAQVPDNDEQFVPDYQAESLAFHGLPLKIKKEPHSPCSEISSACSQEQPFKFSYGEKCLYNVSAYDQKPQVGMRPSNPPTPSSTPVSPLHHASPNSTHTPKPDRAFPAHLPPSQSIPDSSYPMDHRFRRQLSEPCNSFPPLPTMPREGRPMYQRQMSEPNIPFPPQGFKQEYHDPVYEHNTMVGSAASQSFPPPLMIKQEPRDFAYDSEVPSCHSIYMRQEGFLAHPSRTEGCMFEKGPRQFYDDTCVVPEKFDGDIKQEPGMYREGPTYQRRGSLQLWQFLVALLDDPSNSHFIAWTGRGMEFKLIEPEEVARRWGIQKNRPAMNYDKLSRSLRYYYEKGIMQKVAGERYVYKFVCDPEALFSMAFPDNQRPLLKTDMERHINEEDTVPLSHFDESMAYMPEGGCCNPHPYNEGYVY
Chain of HSF1 (Q00613 whole entry): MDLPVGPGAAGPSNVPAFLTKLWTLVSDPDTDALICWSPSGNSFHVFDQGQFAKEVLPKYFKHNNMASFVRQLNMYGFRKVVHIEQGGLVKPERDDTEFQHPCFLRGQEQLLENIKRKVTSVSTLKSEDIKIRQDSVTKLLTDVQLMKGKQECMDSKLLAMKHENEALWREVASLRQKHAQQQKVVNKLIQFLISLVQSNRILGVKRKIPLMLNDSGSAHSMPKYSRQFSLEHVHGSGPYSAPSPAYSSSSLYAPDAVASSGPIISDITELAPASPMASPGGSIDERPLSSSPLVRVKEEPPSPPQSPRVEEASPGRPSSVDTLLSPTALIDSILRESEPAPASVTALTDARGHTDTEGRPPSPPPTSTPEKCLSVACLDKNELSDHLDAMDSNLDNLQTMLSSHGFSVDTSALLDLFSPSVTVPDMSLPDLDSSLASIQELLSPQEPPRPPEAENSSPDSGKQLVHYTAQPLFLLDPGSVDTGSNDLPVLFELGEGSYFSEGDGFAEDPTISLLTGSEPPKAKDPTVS

As to TCATTA, the binding signal with FLI1 was 1.12 fold enrichment (6-mer frequency, TF over GST control); in the assay with GABPA, 1.07 fold enrichment (6-mer frequency, TF over GST control); in the assay with ERG, 1.06 fold enrichment (6-mer frequency, TF over GST control); with ELF1, 1.16 fold enrichment (6-mer frequency, TF over GST control); with EHF, 1.09 fold enrichment (6-mer frequency, TF over GST control); with SPI1, 1.12 fold enrichment (6-mer frequency, TF over GST control). For the same sequence, the binding signal is 1.16 fold enrichment (6-mer frequency, TF over GST control) with SPIB; 1.11 fold enrichment (6-mer frequency, TF over GST control) with FEV; 1.11 fold enrichment (6-mer frequency, TF over GST control) with ETV5; 1.18 fold enrichment (6-mer frequency, TF over GST control) with HSF1; 1.24 fold enrichment (6-mer frequency, TF over GST control) in the assay with SPIC; 1.15 fold enrichment (6-mer frequency, TF over GST control) with ELF4. The binding signal with ELK4 is 1.16 fold enrichment (6-mer frequency, TF over GST control); with ETV2 it was 1.08 fold enrichment (6-mer frequency, TF over GST control); with ELF3, 1.07 fold enrichment (6-mer frequency, TF over GST control); in the assay with CRX it was 1.62 fold enrichment (6-mer frequency, TF over GST control); with ETV1, 1.08 fold enrichment (6-mer frequency, TF over GST control).

The values above are taken from PMC7862700, “An all-to-all approach to the identification of sequence-specific readers for epigenetic DNA modifications on cytosine”.
